Bioassay records as filed in PubChem BioAssay.
A selection: hits, their analogues and other compounds. The true share with any hit is near 3.3%.
Mcl1 Bid PPI – Mcl-1/Bid binding inhibitors, primary screen, biochemical, TR-FRET, 1536-well. TR-FRET Mcl-1/Bid-Dy647 peptide binding. 0.97% of 220,000 active. Induced myeloid leukemia cell differentiation protein Mcl-1 (Homo sapiens), Q07820. inhibition, % at 21.7 µM;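 active means compounds that cut the binding signal by more than half at the single screening dose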;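 further: His-tagged Mcl-1 with europium anti-His antibody binding Bid BH3 peptide; 0% = Mcl-1 plus peptide wells and 100% = peptide-only wells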
eIF4E-4G inh – eIF4E–eIF4G protein interaction inhibitors, primary screen, biochemical, uHTS, TR-FRET, eIF4GI fragment; Eukaryotic translation initiation factor 4E (Mus musculus) + Eukaryotic translation …; TR-FRET eIF4E-eIF4GI(517-606) binding, 2 h; inhibition, % at 21.7 µM; 0.37% of 220,000 active;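 further: 0% = full FRET control wells and 100% = background wells lacking eIF4GI fragment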
Mcl1-Noxa inh – Mcl-1/Noxa binding inhibitors, primary screen, biochemical, TR-FRET, 1536-well; TR-FRET Mcl-1/Noxa peptide binding, 2 h; 1.5% of 220,000 active; inhibition, % at 21.7 µM; Induced myeloid leukemia cell differentiation protein Mcl-1 (Homo sapiens), Q07820;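 active means compounds that cut the protein-peptide binding signal by more than 50% relative to plate controls in a single-dose test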;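 further: His-tagged Mcl-1 with rhodamine Noxa BH3 peptide and terbium anti-His antibody; 0% = Mcl-1 plus Noxa peptide wells and 100% = peptide-only wells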
14-3-3 Bad inh – inhibitors of 14-3-3 zeta/Bad binding, primary screen, biochemical, TR-FRET, bovine 14-3-3 zeta. 14-3-3 protein zeta/delta (Bos taurus), P63103. TR-FRET 14-3-3zeta/Dy647-pBad peptide displacement, 1 h. inhibition, % at 21.7 µM. 0.71% of 220,000 active. AID 781, 2007;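 active means inhibition above about 70%, limit read from the data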;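 further: 0% = full 14-3-3 plus peptide FRET controls and 100% = background without 14-3-3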
Target sequence (P63103 whole entry, looked up): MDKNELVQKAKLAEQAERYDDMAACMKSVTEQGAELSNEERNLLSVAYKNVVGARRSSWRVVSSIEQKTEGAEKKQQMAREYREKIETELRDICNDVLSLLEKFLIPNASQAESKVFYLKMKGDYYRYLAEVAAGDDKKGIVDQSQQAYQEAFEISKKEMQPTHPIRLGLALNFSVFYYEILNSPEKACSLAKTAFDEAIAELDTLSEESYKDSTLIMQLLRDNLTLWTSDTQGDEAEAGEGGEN
Bim-Mcl-1 – inhibitors of Bim peptide binding to Mcl-1, primary screen, biochemical, bead-based flow cytometry, multiplex; Induced myeloid leukemia cell differentiation protein Mcl-1 (Homo sapiens), Q07820; Bim peptide-Mcl-1 binding; inhibition, % at 10 µM; 0.1% of 190,000 active; AID 1009, 2008; in the data active means inhibition above about 40%;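 further: 0% = no compound tracer wells and 100% = peptide blocker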
NCF1 inh – p47phox/p22phox peptide binding inhibitors, primary screen, biochemical, uHTS, NADPH oxidase regulatory subunit; Neutrophil cytosol factor 1 (Homo sapiens), P14598; fluorescence polarization, 2 h; inhibition, % at 24.7 µM; 0.53% of 220,000 active; AID 1274, 2008;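 further: 0% = p47phox with labelled peptide and 100% = labelled peptide alone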
Target sequence (P14598 whole entry, looked up): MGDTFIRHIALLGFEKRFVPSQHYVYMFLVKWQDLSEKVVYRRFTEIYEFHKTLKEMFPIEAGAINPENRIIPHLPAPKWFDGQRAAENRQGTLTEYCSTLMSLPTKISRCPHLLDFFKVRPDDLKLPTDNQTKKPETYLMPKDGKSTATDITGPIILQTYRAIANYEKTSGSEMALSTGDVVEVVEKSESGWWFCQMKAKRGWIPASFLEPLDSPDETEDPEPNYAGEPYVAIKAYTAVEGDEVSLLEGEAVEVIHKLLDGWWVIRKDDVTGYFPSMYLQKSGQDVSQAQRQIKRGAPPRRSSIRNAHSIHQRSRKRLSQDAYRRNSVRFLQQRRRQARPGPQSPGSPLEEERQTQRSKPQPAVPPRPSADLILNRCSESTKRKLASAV
Active calls of the source: *; x = no result given; [ ] = dose if it differs, or a comment.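 How the source made its calls, unless noted: active means inhibition above about 30% (limit read from the data); inactive means the rest.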

SMILES	Mcl1 Bid PPI	eIF4E-4G inh	Mcl1-Noxa inh	14-3-3 Bad inh	Bim-Mcl-1	NCF1 inh
c1ccc2oc(-c3csc(NCC4CCCO4)n3)cc2c1 (centres undefined)	-43.8	4.4	8.5	-7.7	0.0	-5.3
O=c1[nH]ncc(N2CCCC2)c1Cl	-19.4	80.5*	-11.4	-7.0	2.0	8.3
CCc1ccccc1NC(=O)N1CCc2ccccc21	-8.6	3.8	9.8	1.8	x	-9.7
C=CCn1c(SCC(=O)Nc2ccc(NC(=O)c3ccco3)c(OC)c2)nnc1-c1ccncc1	-13.8	-2.1	29.1	-9.3	0.0	94.2*
O=C(CNC(=O)c1ccc(F)cc1)N/N=C/c1cc(Br)ccc1OC(=O)/C=C/c1ccco1	-0.6	2.0	59.4*	-0.4	x	-16.2
O=C(COc1ccccc1)N/N=C/c1cc2c(cc1[N+](=O)[O-])OCO2	-25.6	-2.6	19.4	6.2	-3.0	-13.6
Cc1c(Cc2ccccc2)sc(/N=C/c2c(O)ccc3ccccc23)c1C(N)=O	53.1*	2.1	31.0	29.2	-12.0	-56.7
Cc1oc(-c2ccc(Cl)cc2)cc1C(=O)/C(C#N)=C/Nc1ccccc1	-9.4	4.5	1.5	-8.1	x	-33.8
CC(C)COC(=O)/C(C#N)=C/c1c[nH]c2ccccc12	-10.0	5.6	-7.0	3.5	-4.0	-4.2
c1ccc(CSc2nnc3ccc(-c4ccco4)nn23)nc1	-2.9	0.2	21.6	-9.8	-1.0	-3.2
Cc1cc(NC(=O)CSc2nnc(NCc3ccccc3)s2)no1	-20.5	93.8*	3.5	2.0	x	-19.1
O=C(CCN1C(=O)C2C3C=CC(C3)C2C1=O)Nc1ccccn1 (centres undefined)	-8.3	46.9*	1.0	13.2	-4.0	-6.2
O=C(NC(Cc1ccccc1)C(=O)O)c1ccc(S(=O)(=O)N2CCCC2)cc1 (centres undefined)	4.9	3.1	19.8	0.1	-3.0	-17.9
COC(=O)CCC(=O)OC1(C)C(=O)C=C2C=C3CCCN3C=C2C1=O (centres undefined)	-47.6	10.6	53.6*	-2.1	x	8.0
O=c1[nH]ncc(N2CCN(C(c3ccccc3)c3ccccc3)CC2)c1Cl	-3.9	7.8	-2.5	-1.8	-4.0	-7.9
CCOC(=O)C1CCN(c2c(NCCCN3CCCCC3)c(=O)c2=O)CC1	-86.5	-4.0	-10.6	-2.6	x	-9.4
Cc1ccc(-n2nnnc2C(Cl)(Cl)c2nnnn2-c2ccc(C)cc2)cc1	-29.7	14.6	53.3*	15.7	-9.0	-1.9
CC1(OC(=O)C2CCCC2)C(=O)C=C2C=C(c3ccsc3)N(C3CC3)C=C2C1=O (centres undefined)	-90.5	-1.8	-9.0	-6.4	x	3.1
O=[N+]([O-])c1cc(/C=N\Nc2nccs2)ccc1O	60.5*	49.4*[fluorescence artefact?]	100.5*	74.8*[fluorescence artefact?]	1.0	-10.1
COc1ccc(NC(=O)c2cc([N+](=O)[O-])ccc2O)cc1	-2.0	-1.9	22.4	-2.0	1.0	-10.4
CC(C)CC[n+]1ccn(-c2nc3ccccc3nc2[N-]S(=O)(=O)c2ccc(Cl)cc2)c1	-7.2	-1.9	-41.5	1.9	x	-12.0
O=C(N/N=C/c1cccnc1)c1cccc(S(=O)(=O)N2CCCC2)c1	-32.2	0.5	1.0	-5.1	55.0*	4.0
CCCCCCNC(=O)N[C@@H](C(=O)NCCC[C@H]1CN2C(=NC[C@@H]2Cc2ccccc2)N1CCc1cccc(OC)c1)C(C)C	-53.0	41.2*	10.5	-1.6	x	66.1*
O=C1[C@H]2[C@@H](C(=O)N1c1cccc3ccccc13)C1(C(=O)c3ccccc3C1=O)N1CCC[C@@H]21	-26.0	3.0	64.0*	8.6	-6.0	-11.3
Nc1c(C(=O)NC2CC2)sc2nc3c(c(-c4ccco4)c12)CC/C3=C/c1ccco1	84.1*	27.4	96.8*	-8.1	35.0	8.2
SMILES	Mcl1 Bid PPI	eIF4E-4G inh	Mcl1-Noxa inh	14-3-3 Bad inh	Bim-Mcl-1	NCF1 inh
O=C(c1cnccn1)N(Cc1cccs1)C1(C(=O)NC2CCCC2)CCCCC1	9.5	-2.1	13.0	0.1	-24.0	4.0
COc1ccc(-c2nn(-c3ccccc3)cc2C(=O)N/N=C/c2ccc([N+](=O)[O-])o2)cc1	20.8	0.7	51.9*	-8.2	0.0	7.1
CCCCn1nc(NC(=O)c2cccs2)c2cc3cc(OC)ccc3nc21	x	x	x	x	1.0	x
Cc1ccccc1N1C(S)=C(C#N)C(=O)NC12CCCCC2	-57.4	2.8	5.5	-9.4	-4.0	-2.7
COc1ccc(OC)c(-n2c(=S)[nH]c3c(sc(=S)n3-c3ccccc3)c2=O)c1	-42.0	-1.5	24.1	-9.8	0.0	-4.1
Cc1nc(N)sc1-c1csc(NCc2ccccc2)n1	-18.6	-0.9	-12.0	-8.2	-2.0	-28.0
COc1ccc(Cl)cc1C(=O)Nc1ccccc1N1CCN(C)CC1	-7.5	0.2	55.8*	0.7	0.0	-4.8
CS(=O)(=O)c1ccc(C(=O)NCCN2C(=O)S/C(=C\c3cccnc3)C2=O)cc1[N+](=O)[O-]	23.9	0.8	80.7*	31.9	0.0	4.1
CC(C)N(C)S(=O)(=O)c1ccc(Cl)c(C(=O)O)c1	-6.5	3.0	11.7	-7.2	-2.0	2.0
Cc1ccc(C)c(OCC(=O)Nc2ccc3c(c2)OCO3)c1C	85.0*	-3.5	-15.5	-6.4	-3.0	-5.0
CCOc1ccc(-c2nc(N)ncc2-c2ccc(OC)cc2)c(O)c1	-2.6	8.8	26.5	-1.5	1.0	-3.5
Cc1ccc(S(=O)(=O)NCCCN2CCOCC2)cc1C	-18.2	3.2	12.5	18.3	1.0	-5.2
C#CCOCCOCCOCCNc1nc(N2CCN(C(=O)[C@H](CCCCN)n3cc([C@@H](N)CO)nn3)CC2)nc(N2CCN(C(=O)[C@H](Cc3cc4ccccc4[nH]3)n3cc([C@@H](N)CC(C)C)nn3)CC2)n1	53.5*	-4.6	35.5	32.6	1.0	x
Cc1ccc(NC(=O)c2c(-c3ccccc3)noc2C)nc1	-31.4	0.5	-8.9	1.6	-9.0	5.5
COCCN1Cc2cccc(C(=O)Nc3ccc(C)cc3)c2C1=O	-45.7	0.7	16.3	1.5	-2.0	8.4
CC(=O)N1CCN(c2ccc(NCc3ccc(C)cc3)cc2)CC1	-10.9	-0.8	52.9*	-5.1	0.0	2.9
COc1ccc2c(c1)c(=O)oc1cc3oc(C)c(C)c3cc12	66.7*	5.7	55.8*	10.2	-4.0	2.9
CNC(=O)NC(=O)COC(=O)c1ccccc1OCc1ccccc1	-12.8	1.3	54.5*	-5.7	-2.0	-1.4
S=c1[nH]nc(-c2cc(-c3ccccc3)n[nH]2)n1/N=C/c1c(Cl)cccc1Cl	12.3	-10.4	22.8	65.8	x	8.7
COc1cc(CN2CCC(C(=O)N3CCN(c4ccccc4F)CC3)CC2)cc(OC)c1O	51.5*	10.3	29.4	54.2	0.0	-4.2
Cc1cc(C)cc(C(=O)Nc2ccc(N3CCCC3)cc2)c1	-13.9	13.8	67.4*	5.2	1.0	-24.3
CC(C)(C)c1ccc(C(=O)NN2C(=O)CSC2=S)cc1	-24.6	-0.2	6.3	-5.8	x	-48.7
